Some test systems named below: HCT-15 colon; HT29 colon; SNB-75 CNS; SNB-19 CNS; U251 CNS; PC-3 prostate; SK-MEL-5 melanoma; UACC-62 melanoma; LOX IMVI melanoma; SK-MEL-28 melanoma; EKVX NSCLC; SN12C renal; UO-31 renal; TK-10 renal; ACHN renal; CAKI-1 renal; A498 renal; CCRF-CEM leukemia; MOLT-4 leukemia.
Common to all, as to experiment: NCI-60 one-dose screen, 48 h (100 = growth as untreated, 0 = no growth, -100 = all killed)
Details in all cases: 10 µM unless noted

Compounds without any hit were thinned out: in the full panel of roughly 83,000, 20% have a hit.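 Percent growth is the endpoint: 0 to 100 indicates growth inhibition (40 means 60% inhibition), 0 means no net growth, and negative values indicate cell death.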 Unmarked numbers belong to inactive results. Activity calls are given as the source filed them. Rule for the calls: active = growth percent below 10; inactive = the rest.

The source of these data is PubChem BioAssay (NCI).

For the compound `COc1cc2c(Oc3ccc4[nH]c(C)cc4c3F)ncnc2cc1OCCCN1CCCC1`, the growth with HCT-15 colon was 99.4%; with HT29 colon, 83.9%; in the test on SNB-75 CNS it was 50.9%; in the test with SNB-19 CNS, 88.2%; with U251 CNS it was 63.2%; with PC-3 prostate, 103%. Further, the growth in the test with SK-MEL-5 melanoma was 104%; in the test on UACC-62 melanoma, 103%; in the test on LOX IMVI melanoma it was 85.8%; in the test on SK-MEL-28 melanoma it was 95.8%; in the test with EKVX NSCLC it was 95.4%; in the test on SN12C renal it was 91.9%. For the same compound, the growth in the test on UO-31 renal was 45.3%; with TK-10 renal it was 90.8%; in the test on ACHN renal, 68.2%; in the test with CAKI-1 renal, 58.9%; with A498 renal it was 2.51% (active); with CCRF-CEM leukemia, 106%. The growth in the test on MOLT-4 leukemia was 62.9%.
As for `CC(=O)OC(C(=O)c1ccccc1)c1ccccc1` (configuration not stated), the growth in the test with HCT-15 colon is 105%; in the test on HT29 colon it was 80.4%; in the test on SNB-75 CNS it was 84.6%; in the test on SNB-19 CNS it was 103%; in the test with U251 CNS, 106%; in the test on PC-3 prostate it was 89%. The growth in the test with SK-MEL-5 melanoma is 102%; in the test with UACC-62 melanoma, 100%; with LOX IMVI melanoma, 107%; in the test with SK-MEL-28 melanoma it was 107%; with EKVX NSCLC, 109%; in the test on SN12C renal, 94.6%. For the same compound, the growth in the test on UO-31 renal is 75.6%; in the test with TK-10 renal, 94.6%; in the test with ACHN renal, 101%; in the test with CAKI-1 renal, 91.7%; in the test with A498 renal, 95.9%; in the test with CCRF-CEM leukemia it was 104%. In addition, the growth in the test on MOLT-4 leukemia is 102%.
For the compound `CCc1cnn2c(NCc3ccc[n+]([O-])c3)cc(N3CCCC[C@H]3CCO)nc12`, the growth in the test with HCT-15 colon is 0.896% (active); in the test with HT29 colon it was -29.3% (active); in the test on SNB-75 CNS, -74.4% (active); in the test on SNB-19 CNS it was 6.92% (active); in the test on U251 CNS, -8.91% (active); in the test on PC-3 prostate, -20.5% (active). Moreover, the growth in the test on SK-MEL-5 melanoma was -40.2% (active); with UACC-62 melanoma, -70.7% (active); with LOX IMVI melanoma, 5% (active); in the test with SK-MEL-28 melanoma, -34.3% (active); in the test with EKVX NSCLC, -11.2% (active); in the test with SN12C renal, 4.31% (active). For the same compound, the growth in the test with UO-31 renal is -7.4% (active); with TK-10 renal it was -16% (active); in the test with ACHN renal it was 2.95% (active); in the test on CAKI-1 renal, 6.71% (active); with A498 renal, -60.4% (active); in the test with CCRF-CEM leukemia, -0.938% (active). Moreover, in the test with MOLT-4 leukemia, the growth was -9.3% (active).
Turning to `Nc1ccc(S(=O)(=O)O)c2cc(S(=O)(=O)O)cc(O)c12`, the growth is 101% in the test with HCT-15 colon; 108% in the test with HT29 colon; 113% with SNB-75 CNS; 105% in the test with SNB-19 CNS; 108% with U251 CNS; 97.8% in the test with PC-3 prostate. The growth with SK-MEL-5 melanoma is 103%; in the test on UACC-62 melanoma it was 112%; in the test with LOX IMVI melanoma, 90.2%; with SK-MEL-28 melanoma, 97.1%; in the test with EKVX NSCLC it was 101%; in the test on SN12C renal, 102%. The growth was 107% in the test on UO-31 renal; 105% in the test on TK-10 renal; 104% in the test with ACHN renal; 100% with CAKI-1 renal; 107% in the test with A498 renal; 102% with CCRF-CEM leukemia. The growth in the test on MOLT-4 leukemia is 101%.
Regarding `CC(C)CC(=O)Nc1n[nH]c2c1CN(C(=O)C1CCN(C)CC1)C2(C)C`, the growth is 78.8% in the test with HCT-15 colon; -1.54% (active) with HT29 colon; -19.8% (active) in the test with SNB-75 CNS; 11.5% with SNB-19 CNS; 2.91% (active) in the test with U251 CNS; 16.1% with PC-3 prostate. For the same compound, the growth with SK-MEL-5 melanoma was -35.7% (active); in the test with UACC-62 melanoma, -19.1% (active); with LOX IMVI melanoma, 9.19% (active); with SK-MEL-28 melanoma, 9.19% (active); with EKVX NSCLC, 57.8%; with SN12C renal, 19.2%. The growth with UO-31 renal is 80.9%; in the test on TK-10 renal, 49.2%; in the test on ACHN renal it was 54.2%; with CAKI-1 renal, 39.8%; in the test with A498 renal, 7.55% (active); in the test with CCRF-CEM leukemia it was 7.27% (active). Besides, the growth in the test with MOLT-4 leukemia was 4.42% (active).
As for `Cn1cnc2c(F)c(Nc3ccc(Br)cc3Cl)c(C(=O)NOCCO)cc21`, the growth was 70% in the test on HCT-15 colon; 7.16% (active) with HT29 colon; 71.6% in the test on SNB-75 CNS; 52.3% in the test on SNB-19 CNS; 46.2% in the test on U251 CNS; 90.7% with PC-3 prostate. In addition, the growth in the test with SK-MEL-5 melanoma is 38.2%; in the test with UACC-62 melanoma, -26.6% (active); in the test with LOX IMVI melanoma, 27.6%; in the test on SK-MEL-28 melanoma, -5.61% (active); in the test on EKVX NSCLC, 54.4%; with SN12C renal, 65.9%. For the same compound, the growth in the test with UO-31 renal is 40.9%; in the test on TK-10 renal, 33.7%; in the test on ACHN renal it was 52.1%; in the test on CAKI-1 renal, 40.2%; in the test on A498 renal, -37% (active); in the test with CCRF-CEM leukemia, 95.8%. For the same compound, the growth in the test with MOLT-4 leukemia is 92.2%.
Take `O=C1NC(=O)C(c2cnc3ccccn23)=C1c1cn2c3c(cc(F)cc13)CN(C(=O)N1CCCCC1)CC2`: the growth with HCT-15 colon is 56.7%; in the test on HT29 colon, 22.9%; with SNB-75 CNS, 37.4%; in the test on SNB-19 CNS, 71.1%; with U251 CNS it was 36.3%; in the test on PC-3 prostate, 41.8%. Further, the growth in the test on SK-MEL-5 melanoma is 32.8%; in the test on UACC-62 melanoma, 40.1%; in the test with LOX IMVI melanoma it was 27.5%; in the test with SK-MEL-28 melanoma, 76.8%; in the test with EKVX NSCLC, 68.6%; in the test with SN12C renal, 63.2%. Besides, the growth was 28.8% in the test on UO-31 renal; 56.1% in the test with TK-10 renal; 39.7% in the test with ACHN renal; 43.5% with CAKI-1 renal; -10.5% (active) in the test on A498 renal; 27.9% in the test on CCRF-CEM leukemia. In addition, the growth in the test on MOLT-4 leukemia is 12.1%.
With `COCc1c(-c2ccc(NC(=O)Nc3cc(C(F)(F)F)ccc3F)c(F)c2)c2c(N)ncnn2c1CN1CCOCC1`, the growth in the test on HCT-15 colon was -21% (active); in the test with HT29 colon, -26.8% (active); in the test with SNB-75 CNS, -95.8% (active); with SNB-19 CNS, -14.9% (active); with U251 CNS, -35.5% (active); in the test with PC-3 prostate, -25.4% (active). In addition, the growth is -78.9% (active) in the test on SK-MEL-5 melanoma; -38.8% (active) in the test with UACC-62 melanoma; -81.7% (active) with LOX IMVI melanoma; -6.65% (active) in the test with SK-MEL-28 melanoma; -25.4% (active) with EKVX NSCLC; -10.8% (active) in the test with SN12C renal. In addition, the growth in the test with UO-31 renal was -20% (active); in the test on TK-10 renal, -43% (active); in the test on ACHN renal, -1.81% (active); in the test with CAKI-1 renal it was -11.4% (active); in the test on A498 renal, -64.3% (active); in the test on CCRF-CEM leukemia, 5.76% (active). In the test on MOLT-4 leukemia, the growth is -5.86% (active).
